Drawing on PubChem BioAssay AID687021 (Broad Institute, 2013), this text covers outcome for 22 molecules.

Activity calls are given as the source filed them.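 Rule for the calls: active = compounds lowering luciferase light whose fitted half-effect concentration is at most twice the top tested dose; inconclusive = flat curve with 30 to 70% inhibition, or poor fit; inactive = the rest.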

A short description of the experiment: luciferase signal loss, tTA control fusion, HeLa F-luc tTA cells, dry powder, counter-screen for HIV Env fusion inhibitor project, dose response (AID 687021). The note with it: luciferase luminescence counterscreen; series mostly up to 35 µM. In general terms: Counterscreens check selectivity or assay interference.
For `COc1ccc2c(c1)[nH]c1c(N3CCN(Cc4ccc5c(c4)OCO5)CC3)ncnc12`, the result was inactive.
Regarding `CCOc1ccc(S(=O)(=O)NCc2ccncc2)cc1`, the molecule was classed as inactive.
As to `C[C@@H]1CN([C@H](C)CO)C(=O)c2cccc(NC(=O)C3CCCCC3)c2O[C@H]1CN(C)Cc1ccccc1`, the outcome was inactive.
The value for `Cc1ccc(C)n1-c1ccc(C(=O)O)c(O)c1` was “inactive”.
The value for `O=C(CCCn1c(=S)[nH]c2cc3c(cc2c1=O)OCO3)N1CCN(c2ccc(Cl)cc2)CC1` was “inactive”.
As for `COC(=O)COc1ccc(S(=O)(=O)NCc2ccncc2)cc1`, the molecule was classed as inactive.
Consider `CCOc1ccc(S(=O)(=O)NCc2ccncc2)cc1OCC`, for which the result was inactive.
Then `Cc1noc(C)c1S(=O)(=O)Nc1cccc2c1O[C@@H](CN(C)Cc1ccc(C(F)(F)F)cc1)[C@@H](C)CN([C@@H](C)CO)C2=O`, with “inactive”; and `CCOc1ccc(C(=O)C2CCN(CC(=O)Nc3ccccc3N3CCOCC3)CC2)cc1`, with “inactive”.
Then `O=S(=O)(NCc1ccncc1)c1ccc2c(c1)OCCO2`, with “inactive”.
Then `CCOc1ccc(S(=O)(=O)NCc2ccccc2)cc1`, with “inactive”.
As for `CCCC#Cc1ccc2c(c1)O[C@@H](CN(C)S(=O)(=O)c1cccc(F)c1)[C@@H](C)CN([C@H](C)CO)S2(=O)=O`, the molecule was called inactive.
The value for `C[C@@H]1CN([C@H](C)CO)C(=O)c2cccc(NS(=O)(=O)c3ccc(Cl)cc3)c2O[C@@H]1CN(C)Cc1ccc(Cl)c(Cl)c1` was “inactive”.
`O=C(CCc1ccc(S(=O)(=O)N2CCOCC2)cc1)Nc1nc(COc2ccccc2)cs1`: the call was inactive.
Then `Cc1ccc2c(CN3CCN(S(=O)(=O)c4ccc5c(c4)OCCO5)CC3)cc(=O)oc2c1C`, with “inactive”.
With `CCCOc1ccc(S(=O)(=O)NCc2ccncc2)c2ccccc12`, the result was inactive.
The value for `Oc1ccc(CNc2ccccc2F)c2cccnc12` was “inactive”.
As for `Cc1ccc(S(=O)(=O)N(C)C[C@@H]2Oc3ccc(NS(=O)(=O)c4c(C)noc4C)cc3CC(=O)N([C@H](C)CO)C[C@@H]2C)cc1`, the outcome was inactive.
Then `Cc1noc(C)c1S(=O)(=O)Nc1cccc2c1O[C@H](CN(C)Cc1ccc(C(F)(F)F)cc1)[C@@H](C)CN([C@H](C)CO)C2=O`, with “inactive”; and `Cn1c(C(=O)N2CCN(c3nc4ccccc4s3)CC2)cc2sccc21`, with “inactive”; and `COc1ccc(-c2nn(C)c(=O)c3ccccc23)cc1NC(=O)Cn1nc(C)c2ccccc2c1=O`, with “inactive”.
The value for `Cc1oc(-c2ccc(Cl)cc2)nc1CN1CCCC(C(=O)NCc2cccnc2)C1` (configuration not stated) was “inactive”.
